Sm TGR inh: blocks Schistosoma mansoni thioredoxin glutathione reductase | purified TGR, DTNB reduction, TNB absorbance 405 nm | Potency, µM (titrated, usually from 114 µM), without a hit: top-dose activity change, negative = inhibition, actives largely listed as inhibitors | 3% of 360,000 active | AID 485364; also: potency is read from the fitted curve at half-maximal effect; nearly all actives have a fitted effect of over 60% in size
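Kinetic colorimetric format: TGR-catalysed, NADPH-driven DTNB reduction monitored via TNB absorbance. Enzyme dispensed at 20 nM; compound exposure 15 min at room temperature before reaction start.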
Pf growth 96h: P. falciparum growth inhibition at 96 hours | 6.9% of 320,000 active | Potency, µM (series often up to 28.7 µM), for inactives: at the top dose activity change, negative = inhibition, most hits filed as inhibitors | AID 504834 | P. falciparum luciferase reporter growth, 96 h; also: potency is read from the fitted curve at half-maximal effect
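Luminescence readout: decreased luciferase signal marks inhibited growth of reporter-expressing P. falciparum in infected red cells (2% hematocrit, 0.05% parasitemia final), exposed to compound two generations (96 h, 37 C, 5% CO2).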
Giardia FBPA inh: Giardia lamblia aldolase inhibition | A8B2U2 | purified Giardia FBPA | Potency, µM (series often up to 59.6 µM), without a hit: top-dose activity, negative = inhibition, actives largely listed as inhibitors | 0.71% of 290,000 active; also: potency is read from the fitted curve at half-maximal effect; nearly all actives have a fitted effect of over 55% in size
Target sequence (A8B2U2 whole entry, looked up): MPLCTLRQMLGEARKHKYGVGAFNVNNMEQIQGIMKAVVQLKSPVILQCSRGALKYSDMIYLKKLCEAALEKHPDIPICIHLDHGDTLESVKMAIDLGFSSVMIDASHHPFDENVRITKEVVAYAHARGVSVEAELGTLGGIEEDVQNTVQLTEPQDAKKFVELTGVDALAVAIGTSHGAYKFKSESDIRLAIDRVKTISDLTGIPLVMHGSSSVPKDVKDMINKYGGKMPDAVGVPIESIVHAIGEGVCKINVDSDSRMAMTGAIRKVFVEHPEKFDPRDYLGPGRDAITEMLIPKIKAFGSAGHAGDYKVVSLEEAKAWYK
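Giardia FBPA (40 nM reagent) was preincubated 10 min at RT with compound (up to 57.5 uM final), then substrate plus GAPDH/TPI/NAD/arsenate coupling system with diaphorase/resazurin was added; resorufin fluorescence (525/598 nm) was read after 20 min.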
HCMV antiviral: inhibitors of human cytomegalovirus | HFF cells, HCMV-luciferase reporter, 72 h; active compounds read low | activity change, negative = inhibition, % at 57.5 µM | 4.5% of 410,000 active; in the data active = activity change below about -60%; inconclusive = no clear call, values can overlap the other calls; inactive = above about -39%
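Screen run at 2 compound doses on HFFs infected with reporter HCMV, MOI 1 PFU/cell. Luciferase activity from cell lysates at 72 h post infection gave inhibition relative to buffer-only and Salinomycin wells.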
Pf growth 48h: inhibits P. falciparum growth in the first generation, 48 h; 5.9% of 310,000 active; P. falciparum luciferase growth in erythrocytes, 48 h; Potency, µM (doses to about 28.7 µM), inactives show top-dose activity change, negative = inhibition, most hits filed as inhibitors; AID 504832; also: potency is read from the fitted curve at half-maximal effect
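Firefly luciferase activity from engineered P. falciparum reports growth; inhibitors lower the luminescent signal. Cultures contained 2% hematocrit erythrocytes at 0.1% final parasitemia.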
Starred values were filed as active, the others as inactive; ? = inconclusive; . = no result given; ! = not confirmed by another sample; [ ] = another dose, or the depositor's remark. Compounds with a hit are over-represented: about 14% of the library has one in this group of screens. Unless noted, calls follow the shape of the dose curve; as a rule, active = well fitted curve in the direction sought with a large enough effect; inconclusive = small, poorly fitted or top-dose-only effect, or another doubt; inactive = no such curve, though single readings can be large; an effect the other way counts as inactive or inconclusive. % is scaled to controls: 0 for no effect and ±100 for the full control effect.

SMILES	Sm TGR inh	Pf growth 96h	Giardia FBPA inh	HCMV antiviral	Pf growth 48h
CCCCN(C(=O)CSc1nncn1-c1ccccc1)c1c(N)n(Cc2ccccc2)c(=O)[nH]c1=O	-1%	0%	11%	-62*	8%
Cc1nn2c(=O)cc(COC(=O)c3ccc(NC(=O)COc4ccc(C)c(C)c4)cc3)nc2s1	-2%	.	.	-28	.
Cc1ccc(C(=O)Nc2ccc(NC(=O)c3ccco3)c(C)c2)cc1	-13%	3%	1%	-27	77%
COc1ccc(-c2c(-c3cc(OC)c(OC)c(OC)c3)noc2C)cn1	0%	?	8%	.	-1%
C/C(=N\NC(=O)c1nnn(-c2nonc2N)c1CN1CCC(C)CC1)c1ccc(Br)cc1	.	.	.	-25	.
Cc1nn(-c2ccccc2)c(OC(=O)c2ccc(F)cc2)c1S(=O)(=O)c1ccccc1	-6%	.	.	8	.
CCOC(=O)C(=CNc1ccc(N2CCCCC2)c(S(=O)(=O)Nc2ccccc2OC)c1)C(=O)OCC	.	.	.	-6	.
COc1ccc(C(=O)O)cc1S(=O)(=O)N1CCSCC1	-11%	-10%	2%	23	11%
COc1ccc(Cl)cc1NC(=O)NNC(=O)C(=O)Nc1ccc(F)cc1	.	.	.	-10	.
CCOc1ccc(OCCCCn2ccnc2)cc1	-3%	-5%	-21%	-61*	-13%
CN(C)c1ccc(C(=O)N2CCNC(=O)C2CC(=O)Nc2ccc(F)cc2)cc1 (centres undefined)	-22%	11%	.	9	19%
COC(=O)c1ccc(S(=O)(=O)NNC(=O)COc2ccc(C)cc2)cc1	-9%	5.2µM*	3%	3	22%
Cc1ccc(NC2(c3ccccc3)C(=O)c3ccccc3C2=O)cc1F	6%	.	.	17	.
Clc1ccc(-c2nnc(CSc3nnc(-c4cccs4)n3Cc3ccccc3)o2)cc1	-6%	?	-3%	-88*	?
CC(C)Oc1ccc(Nc2cc3[nH]c(-c4cccc(F)c4)cc3cn2)cc1	.	.	.	-30	.
COc1ccc(C2C=C(c3cccs3)Nc3nc(CCCO)nn32)cc1 (centres undefined)	40µM*	19%	-22%	.	0%
COCCCNCCCCOc1c(Cl)cc(C)cc1Br	22%	10%	?	5	-19%
CCOC(=O)c1cc(-c2ccc(OC)cc2)n(CCC(=O)NCCc2ccc(OCC)c(OCC)c2)c1C	3%	.	.	16	.
O=[N+]([O-])c1nn(-c2ccc3c(c2)OCCO3)n(O)c1=Nc1ccccc1	-6%	-8%	?	-95*	?
O=S(=O)(c1ccc(SCCOc2ccc(Cl)cc2)nc1)N1CCCC1	2%	?	.	-1	13µM*
COc1ccc(CCC(C)NCc2cccc(Br)c2)cc1 (centres undefined)	4%	8.3µM*	?	-4	-7%
C[C@H]1Cc2c(COc3ccccc3)nc3c(c2CO1)CN(C(=O)NCCc1c[nH]c2ccccc12)CC3	.	.	-6%[12.9 µM]	.	.
c1ccc(-n2ncc3c(NCCN4CCCCC4)ncnc32)cc1	50µM*	393%	-3%	17	122%
CC(C)CC[n+]1ccccc1/C=C/c1ccc(N(C)C)cc1	0%	-10%	-1%	-102*	0.93µM*
CCc1nc2c(OCc3ccc4c(c3)OCO4)cccn2c1N(C=O)Cc1ccccc1	.	.	.	-9	.
SMILES	Sm TGR inh	Pf growth 96h	Giardia FBPA inh	HCMV antiviral	Pf growth 48h
COc1ccc(CCNC(=O)c2ccc3c(c2)N(Cc2ccc(F)cc2)C(=O)CS3)cc1OC	1%	.	.	-66*	.
CCCn1c(CN2CCN(C(=O)c3ccco3)CC2)nc2cc(S(=O)(=O)N(C)C)ccc21	28µM*	9.3µM*	.	1	10µM*
COc1ccccc1N1CCN(C(CNC(=O)C(=O)NCc2ccc(F)cc2)c2cccnc2)CC1 (centres undefined)	-7%	.	.	-28	.
O=C(NC1CCCc2ccccc21)c1cccc(S(=O)(=O)N2CCN(c3ccccc3)CC2)c1 (centres undefined)	0%	.	-1%	.	10µM*
Nc1cc(N)c(OCC(F)(F)F)cc1OCC(F)(F)F	1.1µM*	0%	?	.	-22%
COc1cccc(-n2c(=O)c3ccccc3n3c(=S)[nH]nc23)c1	-3%	22%	?	8	19%
CC(C)(c1ccccc1)c1ccc(OCCN2CCOCC2)cc1	15%	?	?	19	-6%
COc1ccc(OC)c(NC(=O)C2CCN(S(=O)(=O)c3ccc4c(c3)CC(C)N4C(C)=O)CC2)c1 (centres undefined)	0%	15µM*	.	-86*!	?
COc1ccc(Cn2cnc3cnc(Nc4ccc(C(=O)N(C)C)cc4)cc32)cc1OC	.	.	.	2	.
CCN1CC(=O)Nc2cc(S(=O)(=O)N3CCOCC3)ccc21	-21%	-20%	5%	-60*	?
Cc1ccc(NC(=O)CSc2nc3c(oc4ccccc43)c(=O)n2Cc2ccco2)cc1F	-9%	.	.	10	.
Cc1cnc(CN2CCc3c([nH]c4ccccc34)C2C2CCCCC2)[nH]1 (centres undefined)	3%	?	5%	19	-2%
CC1(C)CC(=O)C2=C(C1)OC1=C(C(=O)CC(C)(C)C1)C2c1ccc(O)cc1O	22µM*	10µM*	-11%	-102*	12µM*
CCOC(=O)c1c(C)[nH]c(C)c1S(=O)(=O)N1CCCC(C(=O)NCc2cccc(C)c2)C1 (centres undefined)	-1%	.	.	0	.
COc1ccccc1NC(=O)C(C)NC(c1ccccc1)c1ccccc1 (centres undefined)	2%	8.3µM*	6%	-13	13µM*
CCCSc1nsc(NC(=O)CC)n1	12%	8.3µM*	0%	11	176%
CCCCC/C=C\C/C=C\C/C=C\CCCCCCC(=O)O[C@H](COCCCCCCCCCCCCCCCC)COP(=O)([O-])OCC[N+](C)(C)C	.	.	0%	.	.
CCOc1ccc2[nH]c3c(NCCC(C)C)ncnc3c2c1	-10%	?	-10%	-12	?
CC(C)c1ccc(NC(=O)Nc2nnc([C@@H]3C[C@H](O)[C@@H](CO)O3)s2)cc1	.	.	.	20	.
COc1ccccc1CNc1nc(Nc2ccc(C)cc2C)c2sccc2n1	.	.	.	-76*	.
